IL1B secr inh: inflammasome signaling inhibition, IL-1 beta readout. THP-1 LPS/ATP IL-1B secretion, AlphaLISA, 16 h; hits give low values. activity change, % at 57.5 µM. 360,000 tested, 4.7% active; in the data active means activity change below about -50%; inconclusive means mostly about -30% to -49%
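Secreted IL-1B measured by AlphaLISA bead assay after 16 h compound exposure of THP-1 cells; compounds (final up to 57.5 uM) added 1 h before LPS (250 ng/mL) and ATP (1.25 mM) stimulation; lower signal means less secretion.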
TDP1 inh: inhibitors of human tyrosyl-DNA phosphodiesterase TDP1. 350,000 tested, 0.28% active. Potency, µM (titrated, usually from 130 µM), for the others: top-dose activity change, negative = inhibition, hits mostly inhibitors. recombinant TDP1, AlphaScreen DNA substrate cleavage. Q9NUW8; further: potency means the concentration at half of the fitted maximal effect; nearly all actives have a fitted effect of over 40% in size
Target sequence (Q9NUW8 whole entry, looked up): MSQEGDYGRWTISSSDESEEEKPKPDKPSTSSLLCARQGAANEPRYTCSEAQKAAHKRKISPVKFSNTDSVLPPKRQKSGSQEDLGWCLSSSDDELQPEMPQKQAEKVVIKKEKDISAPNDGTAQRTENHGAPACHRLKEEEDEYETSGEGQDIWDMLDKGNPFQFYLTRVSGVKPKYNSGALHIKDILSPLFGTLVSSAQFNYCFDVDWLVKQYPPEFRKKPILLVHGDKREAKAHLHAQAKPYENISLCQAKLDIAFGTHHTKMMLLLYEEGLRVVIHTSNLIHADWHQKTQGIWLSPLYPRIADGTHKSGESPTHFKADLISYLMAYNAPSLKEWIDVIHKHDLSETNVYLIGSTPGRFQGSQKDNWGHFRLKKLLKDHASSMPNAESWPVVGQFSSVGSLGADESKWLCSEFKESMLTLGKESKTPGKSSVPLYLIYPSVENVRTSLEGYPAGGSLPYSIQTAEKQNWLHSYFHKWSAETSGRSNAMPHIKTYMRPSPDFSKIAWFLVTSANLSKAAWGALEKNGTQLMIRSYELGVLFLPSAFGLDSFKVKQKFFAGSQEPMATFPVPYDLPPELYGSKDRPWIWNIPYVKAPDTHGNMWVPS
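Signal: AlphaScreen proximity between streptavidin donor and anti-FITC acceptor beads on intact substrate. Reaction: Tdp1 1 nM, substrate 15 nM final, 5 min RT after 15 min compound preincubation.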
TDP1 cell CPT: growth inhibition of DT40 Tdp1-/-;hTDP1 cells with camptothecin (screen for TDP1 inhibitors); chicken DT40 Tdp1-/-;hTDP1 cells + 20 nM CPT, ATP luminescence, 48 h; Potency, µM (titrated, usually from 46.2 µM), inactives show at the highest dose activity change, negative = growth inhibition, actives largely listed as inhibitors; 420,000 tested, 12% active; further: potency means the concentration at half of the fitted maximal effect; nearly all actives have a fitted effect of over 55% in size
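Cell growth measured by CellTiter-Glo luminescence after a minimum 48 h, 37 C compound exposure with 20 nM CPT in Tdp1-knockout DT40 cells stably expressing hTDP1, seeded 400/well; qHTS titration format.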
Giardia killer: Giardia lamblia killing | Giardia lamblia trophozoite viability | 340,000 tested, 0.15% active | activity change, % at 7.66 µM, hits read low; in the data active means activity change below about -80%; inconclusive means between about -30% and that limit;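 further: parasites exposed to compound for two days anaerobically before the ATP read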
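Trophozoites 100 cells/well + cpd; 48 hrs, 37 deg C, anaerobic. ATPLite 1-Step added, 15-30 min RT, luminescence read (ATP-based viability).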
DT40 TDP1 no CPT: qHTS for Inhibitors of human tyrosyl-DNA phosphodiesterase 1 (TDP1): qHTS in cells in absence of CPT. 420,000 tested, 15% active. DT40 Tdp1-/- hTDP1 cells, no CPT, ATP luminescence, 48 h. Potency, µM (titrated, usually from 46.2 µM), for inactives: at the highest dose activity change, negative = growth inhibition, most hits filed as inhibitors. AID 686978, 2013; further: potency means the concentration at half of the fitted maximal effect; nearly all actives have a fitted effect of over 55% in size
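Stably hTDP1-transfected Tdp1-null chicken DT40 cells were treated with library compounds minus camptothecin and grown for at least 48 hr at 37 °C, after which cellular ATP was quantified by luminescence.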
ELG1 DNA repair: ELG1-dependent DNA repair inhibition; HEK293T ELG1-luciferase reporter, luminescence, 16 h; DNA damage induced by 5-fluorouridine; Potency, µM (highest dose often 46.1 µM), inactives show at the highest dose activity change, negative = inhibition, usual class: inhibitors; 330,000 tested, 2.3% active; further: potency means the concentration at half of the fitted maximal effect; nearly all actives have a fitted effect of over 55% in size
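HEK293T cells expressing luciferase-tagged ELG1 (2,000/well) received 5-Fluorouridine plus compound or DMSO for 16 hr at 37 °C. Luciferase was read by ONE-Glo luminescence after 30 min at room temperature.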
* = called active by the depositor; ? = inconclusive; . = no result shown; [ ] = another dose, or the depositor's remark. Only some compounds are listed: those with a hit (about 19% of all), similar ones and a draw of the others. Unless noted, the call rests on the fitted dose curve; in most records, active means well fitted curve in the direction sought with a large enough effect; inconclusive means small, poorly fitted or top-dose-only effect, or another doubt; inactive means no such curve, though single readings can be large; an effect the other way counts as inactive or inconclusive. On the % scale 0 is the no-effect control and ±100 the full control effect.

SMILES | IL1B secr inh | TDP1 inh | TDP1 cell CPT | Giardia killer | DT40 TDP1 no CPT | ELG1 DNA repair
O=C(/C=C/c1ccc(Cl)cc1)c1cccnc1 | ? | 2% | 5.8µM* | 6 | 8.2µM* | ?
O=C(CC1SC(=O)N(c2ccccc2)C1=O)Nc1ccccc1 (stereo not given) | 18 | 0% | 16µM* | 2 | -25% | 17%
CCN1C(=O)C(CC(=O)Nc2ccc(OC)cc2)N(Cc2ccc3c(c2)OCO3)C1=S (stereo not given) | 2 | -2% | -23% | -9 | -12% | ?
COc1ccc(NC(=S)NNC(=O)Cn2nc(C(F)F)cc2C(F)F)cc1 | 0 | 5% | -11% | -6 | -12% | 3%
CCOc1cc(C(=O)N2CCC(CC3CC(c4cccc(Br)c4)=NO3)(C(=O)NCC3CCCCC3)CC2)cc(OCC)c1OCC (stereo not given) | ? | . | ? | -4 | 21µM* | ?
COc1ccc(CCNC(=O)c2ccc(-c3ccc([N+](=O)[O-])cc3)o2)cc1OC | ? | 0% | 18µM* | -5 | ? | ?
O=C(N/N=C/c1ccc2c(c1)OCO2)c1cccc2ccccc12 | 2 | -3% | 2.1µM* | -6 | 3.3µM* | -12%
COc1ccc(-c2csc(C(C)(NC(C)=O)c3ccc(OC)cc3)n2)cc1 (stereo not given) | 3 | . | 16µM* | . | ? | .
Fc1cccc(/C=N/Nc2ncnc3nc[nH]c23)c1 | -97* | 1% | -3% | -27 | -18% | ?
O=C(N/N=C/c1ccc(C(F)(F)F)cc1)c1ccc(O)cc1 | ? | 0% | ? | -17 | ? | ?
NC(Cc1ccc(F)cc1)c1csc(Nc2ccc(C(F)(F)F)cn2)n1 (stereo not given) | -55* | . | 13µM* | . | 9.2µM* | .
O=C(/C=C/c1cn(CC(O)CN2CCOCC2)c2ccccc12)c1cccs1 (stereo not given) | . | 4% | . | . | . | 8%
Brc1ccc(CN2CCN(Cc3c[nH]c4ccccc34)CC2)cc1 | ? | . | 2.3µM* | 9 | 9.2µM* | -20%
O=C1Cc2cc(S(=O)(=O)N3CCCCC3)cc3c2N1CCC3 | . | -8% | -1% | . | -16% | .
COc1ccc2c(CN3CCN(c4ccccc4OC)CC3)cc(=O)oc2c1 | -8 | . | ? | . | 15µM* | .
CCCCCC(O)c1ccc([C@H]2CCC(=O)[C@@H]2CCCCCCC(=O)O)cc1 (stereo not given in full) | . | 7% | . | . | . | .
O=C(/C=C/c1ccccc1Cl)c1cccnc1 | ? | 5% | 7.3µM* | 12 | 16µM* | ?
COc1cc2nc(N(C)C)nc(NC3CCN(C)CC3)c2cc1OC | . | . | 4.5µM* | . | 4µM* | .
Cc1cc(C)nc(SCc2ccc(C(=O)N/N=C/c3cccc(O)c3O)cc2)n1 | 44 | -2% | 5.2µM* | -12 | 5.8µM* | -13%
Cc1cccc(N2CCN(C(=O)c3ccc4ccccc4c3)CC2C)c1 (stereo not given) | ? | 5% | ? | -3 | ? | ?
COC(=O)C/C(O)=C(/N=Nc1cccc(C(F)(F)F)c1)C(=O)OC | -9 | 0% | -7% | 6 | -3% | 15%
CCC(=O)N1CCC(C)(C(=O)Nc2ccc3c(c2)OCCO3)C1 (stereo not given) | 31 | . | -6% | . | -13% | .
CCCCOCCCNC(=O)C[C@@H]1C[C@@]2(C(=O)OC)CCCCC=C2N(CCc2ccc(OC)c(OC)c2)C1=O | -2 | . | ? | . | ? | .
Cc1ccccc1OCC(=O)Nc1ccc2nc(SCc3ccccc3)sc2c1 | . | 3% | -13% | . | 4% | .
C=C(C)C1CC=C(C)/C(=N/NC(=O)COc2cccc(C)c2)C1 (stereo not given) | 6 | 0% | ? | -2 | ? | -15%
